Laboratory results reported in PubChem BioAssay AID1159580 (chemical genetic matrix, 2015).
“And” between values parts separate entries of the source, which are not always exact repeats. Equal values may be shown once. Among all 5,500 compounds or so, about 2,000 (36%) were called active. Roughly 18% stayed inconclusive and do not appear here. No stated cut-off is given here; in the data, active means normalized growth mostly below about 0.91 (no sharp cut-off); inconclusive means no clear call, values can overlap the other calls; inactive means mostly above about 0.92. The list shows a part of the results.

Assay: chemical genetic growth profiling, strain panel (AID 1159580);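 further: tested at 20 µM; growth read once vehicle control cultures reached saturation at 30 °C; 1 = growth at the plate median or of vehicle wells; lower values mean less growth of the strain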
Conditions: S. cerevisiae deletion strains, growth OD

Measured: normalized growth

O=C(O)COc1cc(Cl)c(Cl)cc1Cl
inactive: locus YAL013W, strain DEP1, active compounds read low 1 | locus YAL021C, strain ccr4, active compounds read low 0.984 | locus YAL026C, strain drs2, active compounds read low 1 | locus YAL030W, strain snc1, active compounds read low 1.01 | locus YBL061C, strain skt5, active compounds read low 1 | locus YBR009C, strain hhf1, active compounds read low 1 | locus YBR021W, strain FUR4, active compounds read low 1.01 | locus YBR023C, strain chs3, active compounds read low 1 | locus YBR171W, strain sec66, active compounds read low 0.998 | locus YBR229C, strain ROT2, active compounds read low 1.01 | locus YBR231C, strain swc5, active compounds read low 1 | locus YBR279W, strain paf1, active compounds read low 1 | locus YCL011C, strain gbp2, active compounds read low 1 | locus YCL016C, strain dcc1, active compounds read low 0.988 | locus YCL029C, strain bik1, active compounds read low 1.02 | locus YCL061C, strain MRC1, active compounds read low 1 | locus YCL069W, strain vba3, active compounds read low 0.993 | locus YCR088W, strain abp1, active compounds read low 1 | locus YDL005C, strain med2, active compounds read low 0.995 | locus YDL035C, strain GPR1, active compounds read low 1.02 | locus YDL040C, strain nat1, active compounds read low 0.994 | locus YDL074C, strain BRE1, active compounds read low 1.01 | locus YDL101C, strain DUN1, active compounds read low 0.982 | locus YDL134C, strain PPH21, active compounds read low 1.01 | locus YDL185W, strain tfp1, active compounds read low 1.03 | locus YDL192W, strain arf1, active compounds read low 1.02 | locus YDR001C, strain nth1, active compounds read low 1.01 | locus YDR069C, strain doa4, active compounds read low 0.994 | locus YDR101C, strain arx1, active compounds read low 1.02 | locus YDR137W, strain rgp1, active compounds read low 1.05 | locus YDR150W, strain NUM1, active compounds read low 1 | locus YDR159W, strain sac3, active compounds read low 0.999 | locus YDR162C, strain NBP2, active compounds read low 1 | locus YDR195W, strain ref2 0.952 | locus YDR297W, strain sur2, active compounds read low 1 | locus YDR318W, strain mcm21, active compounds read low 1.02 | locus YDR334W, strain swr1, active compounds read low 0.998 | locus YDR335W, strain msn5, active compounds read low 0.994 | locus YDR388W, active compounds read low 1.02 | locus YDR392W, strain spt3, active compounds read low 1.01 | locus YDR502C, strain sam2, active compounds read low 1.01 | locus YEL003W, strain gim4, active compounds read low 1.02 | locus YEL037C, strain rad23, active compounds read low 1.01 | locus YEL061C, strain CIN8 (second series), active compounds read low 0.999 | locus YEL061C, strain CIN8, active compounds read low 1 | locus YER015W, strain faa2, active compounds read low 1 | locus YER016W, strain bim1, active compounds read low 1 | locus YER110C, active compounds read low 1.02 | locus YER111C, strain swi4, active compounds read low 0.993 | locus YER155C, strain BEM2 (second series), active compounds read low 0.989 | locus YER155C, strain BEM2, active compounds read low 1.01 | locus YER167W, strain BCK2, active compounds read low 1.02 | locus YFR010W, strain ubp6, active compounds read low 1 | locus YGL078C, strain dbp3, active compounds read low 1.02 | locus YGL086W, strain mad1, active compounds read low 1.01 | locus YGL167C, strain pmr1, active compounds read low 1 | locus YGL173C, strain kem1, active compounds read low 0.994 | locus YGL227W, strain vid30, active compounds read low 1 | locus YGL240W, strain doc1, active compounds read low 0.999 | locus YGL248W, strain PDE1, active compounds read low 1.02 | locus YGL253W, strain hxk2, active compounds read low 0.995 | locus YGR078C, strain PAC10, active compounds read low 1.02 | locus YGR135W, strain pre9, active compounds read low 1.03 | locus YGR229C, strain SMI1, active compounds read low 1.02 | locus YGR252W, strain gcn5, active compounds read low 1.04 | locus YHR013C, strain ard1, active compounds read low 0.997 | locus YHR027C, strain rpn1, active compounds read low 0.998 | locus YHR030C, strain SLT2, active compounds read low 1.01 | locus YHR079C, strain IRE1 (second series), active compounds read low 1.02 | locus YHR079C, strain IRE1, active compounds read low 1.02 | locus YHR094C, strain hxt1, active compounds read low 1.02 | locus YHR129C, strain ARP1, active compounds read low 1.01 | locus YHR142W, strain chs7, active compounds read low 1 | locus YHR200W, strain rpn10, active compounds read low 1.01 | locus YIL066C, strain RNR3, active compounds read low 1.03 | locus YIL073C, strain SPO22, active compounds read low 1.09 | locus YIL125W, strain kgd1, active compounds read low 1.02 | locus YIR030C, strain dcg1, active compounds read low 1.02 | locus YJL092W, strain hpr5, active compounds read low 0.999 | locus YJL095W, strain BCK1 (second series), active compounds read low 0.994 | locus YJL095W, strain BCK1, active compounds read low 1.02 and 1.03 | locus YJL115W, strain asf1, active compounds read low 0.991 | locus YJL129C, strain trk1, active compounds read low 0.998 | locus YJL134W, strain LCB3, active compounds read low 1.01 | locus YJL154C, strain vps35, active compounds read low 0.998 | locus YJL164C, strain tpk1, active compounds read low 1.01 | locus YJL166W, strain qcr8, active compounds read low 1.01 | locus YJL168C, strain set2, active compounds read low 1.02 | locus YJL187C, strain SWE1 (second series), active compounds read low 1.01 | locus YJL187C, strain SWE1, active compounds read low 1 | locus YJR043C, strain POL32, active compounds read low 1.01 | locus YJR066W, strain TOR1, active compounds read low 0.94
